{
  "source": "PubChem BioAssay (NCATS)",
  "note": "Inconclusive results are not listed. Unmarked numbers belong to inactive results. The call rests on the fitted dose curve; in most records, active means well fitted inhibition curve with a large enough effect; inconclusive means small, poorly fitted or top-dose-only effect; inactive means flat fitted curve, though single readings scatter.",
  "data": [
    {"molecular_target": "Aldehyde dehydrogenase, mitochondrial (Homo sapiens) (UniProt P05091)", "assay": "qHTS for Inhibitors of the Aldehyde Dehydrogenase Family (ALDH2) Primary screen (AID 2061308);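 further: plate controls were vehicle for no effect and reference inhibitor for full effect; nearly all actives have a fitted effect of over 55% in size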", "settings": "ALDH2 enzyme inhibition qHTS, 1536-well; series mostly up to 56 µM; activity change, negative = inhibition: at the top concentration", "values": [
      {"smiles": "C=C1CC2OC(=O)C(COC)C2C(OC(=O)/C(C)=C\\C)CC2(C)OC1=CC2=O", "note": "(stereo not drawn)", "activity change, negative = inhibition": "9.1%"},
      {"smiles": "Cn1nnc(-c2ccc(-c3ccc(N4C[C@H](CO)OC4=O)cc3F)cn2)n1", "activity change, negative = inhibition": "13.5%"},
      {"smiles": "O=C1CC[C@H](C(=O)N2CCCCC2)N1", "activity change, negative = inhibition": "-0.345%"},
      {"smiles": "CC1(C)[C@@H](O)CC[C@]2(C)[C@H]3CC=C4[C@@H]5C[C@](C)(C(=O)O)CC[C@]5(C)CC[C@@]4(C)[C@]3(C)CC[C@@H]12", "activity change, negative = inhibition": "2.25%"},
      {"smiles": "C=C(C(=O)OC)C1C(O)CC2(C)C(O)CCC(=O)C2C1O", "note": "(stereo not drawn)", "activity change, negative = inhibition": "5.65%"},
      {"smiles": "COc1cc(/C=C2\\CC[C@H]3COC[C@@H](c4cc(F)c(F)c(F)c4)N3C2=O)ccc1-n1cnc(C)c1", "activity change, negative = inhibition": "-15%"},
      {"smiles": "C=C1CCC2C(C)(C(=O)O)CCCC2(C)C1CC/C(=C\\CO)CO", "note": "(stereo not drawn)", "activity change, negative = inhibition": "-0.0949%"},
      {"smiles": "C=CC1(C)CC(O)C2(CCC3C(C)(C(=O)O)CCCC3(C)C2=O)C1", "note": "(stereo not drawn)", "activity change, negative = inhibition": "2.67%"},
      {"smiles": "CCc1ccc(Cc2ccc3c(c2)[C@]2(OC3)O[C@H](CO)[C@@H](O)[C@H](O)[C@H]2O)cc1", "activity change, negative = inhibition": "-5.17%"},
      {"smiles": "COC1(CC(C)C)NC(=O)C(O)(Cc2ccccc2)NC1=O", "note": "(stereo not drawn)", "activity change, negative = inhibition": "-2.9%"},
      {"smiles": "COC(=O)c1ccc(N2CCN(C)CC2)c(NC(=O)c2cccc(OC)c2)c1", "activity change, negative = inhibition": "-0.729%"},
      {"smiles": "C=CC(C)(O)CC/C=C(\\C)C(=O)OC1CC2(C(=O)O)CCC3(C)C(=CCC4C5(C)CCC(OC6OC(COC7OCC(O)C(O)C7O)C(O)C(OC7OCC(O)C(O)C7O)C6OC6OC(CO)C(O)C(O)C6OC6OCC(O)C(O)C6O)C(C)(C)C5CCC43C)C2CC1(C)C", "note": "(stereo not drawn)", "activity change, negative = inhibition": "3.26% [at 11.2 µM]"},
      {"smiles": "COc1c2c(c(C)c3c1C(=O)OC3)OC1(C)CC(O)C34OC(OC)(CC(OC(C)=O)C3(C)C1C2)OC4(C)C", "note": "(stereo not drawn)", "activity change, negative = inhibition": "-15.9% [at 28 µM]"}
    ]}
  ]
}
